Results reported in the supplement of paper PMC9262897, “Low-cost anti-mycobacterial drug discovery using engineered E. coli” (Nature Communications, 2022).
Where a name gives a salt, the structure may show the parent alone. ± gives the standard deviation of the averaged measurements.

How the values were obtained:
Assay in all cases: growth (OD600 after 10 h); higher = more growth (less inhibition)
[1] = tested on: E. coli TESEC Alr+ wild-type control; conditions: compound 0.1 mM; raw OD600 reference: median of DMSO wells 0.241, cell-free background 0.041
Protocol: (§1)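 TESEC Mtb Alr E. coli, or the Alr+ wild-type control, in 384-well plates with Prestwick library compounds at 0.1 mM and 1% DMSO, across arabinose induction levels of 1E3 to 1E7 nM. Growth is read as OD600 after 10 h at 37 °C in triplicate biological replicates.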

E. coli TESEC Mtb Alr [2] = conditions: compound 0.1 mM
Protocol: as §1

E. coli TESEC Mtb Asd = conditions: compound 0.1 mM
Protocol: (§2)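 TESEC E. coli strains in which the native enzyme is deleted and replaced by arabinose-inducible Mtb Asd, DapB, CysH or TrpD, each grown in its selective medium. Strains were screened against the Prestwick library at 0.1 mM and 1% DMSO in 384-well format at low and high arabinose induction. Growth is read as OD600 after 10 h in triplicate.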

E. coli TESEC Mtb DapB = conditions: compound 0.1 mM
Protocol: as §2

[3] = tested on: E. coli TESEC Alr+ wild-type control; conditions: compound 0.1 mM; raw OD600 reference: median of DMSO wells 0.49, cell-free background 0.052
Protocol: (§3)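 TESEC Mtb Alr E. coli (ΔaraC ΔtolC ΔentC Δalr ΔdadX, arabinose-inducible Mtb Alr) or the Alr+ wild-type control strain, grown in defined M9-fructose medium without D-alanine in 96-well plates with Prestwick library compounds at 0.1 mM and 1% DMSO. Low Alr induction is 0.1 µM arabinose and high induction is 10 mM arabinose.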

E. coli TESEC Mtb Alr [4] = conditions: compound 0.1 mM; remark: listed apart in the source
Protocol: as §3

[5] = arabinose 1000 nM, raw OD600 reference: median of DMSO wells 0.294, cell-free background 0.041
[6] = arabinose 10000 nM, raw OD600 reference: median of DMSO wells 0.264, cell-free background 0.041
[7] = arabinose 100000 nM, raw OD600 reference: median of DMSO wells 0.201, cell-free background 0.041
[8] = arabinose 1000000 nM, raw OD600 reference: median of DMSO wells 0.193, cell-free background 0.041
[9] = arabinose 10000000 nM, raw OD600 reference: median of DMSO wells 0.146, cell-free background 0.041
[10] = arabinose induction (level): High, raw OD600 reference: median of DMSO wells 0.331, cell-free background 0.041
[11] = arabinose induction (level): Low, raw OD600 reference: median of DMSO wells 0.417, cell-free background 0.041
[12] = arabinose induction (level): High, raw OD600 reference: median of DMSO wells […], cell-free background 0.041
[13] = arabinose induction (level): Low, raw OD600 reference: median of DMSO wells 0.227, cell-free background 0.041
[14] = arabinose 100 nM, raw OD600 reference: median of DMSO wells 0.413, cell-free background 0.052
[15] = arabinose 10000000 nM, raw OD600 reference: median of DMSO wells […], cell-free background 0.052

SMILES	growth [1]	growth (E. coli TESEC Mtb Alr [2]; [5])	growth (E. coli TESEC Mtb Alr [2]; [6])	growth (E. coli TESEC Mtb Alr [2]; [7])	growth (E. coli TESEC Mtb Alr [2]; [8])	growth (E. coli TESEC Mtb Alr [2]; [9])	growth (E. coli TESEC Mtb Asd; [10])	growth (E. coli TESEC Mtb Asd; [11])	growth (E. coli TESEC Mtb DapB; [12])	growth (E. coli TESEC Mtb DapB; [13])	growth [3]	growth (E. coli TESEC Mtb Alr [4]; [14])	growth (E. coli TESEC Mtb Alr [4]; [15])
COc1c(N2C[C@@H]3CCCN[C@@H]3C2)c(F)cc2c(=O)c(C(=O)O)cn(C3CC3)c12 [Moxifloxacin]	0.04227 ± 0.00025	0.04077 ± 0.00035	0.0401 ± 0.0003	0.0415 ± 0.0005	0.04013 ± 0.00012	0.0446 ± 0.0054	0.0511 ± 0.0029	0.052 ± 0.0016	0.04903 ± 0.00038	0.04933 ± 0.00035	0.0539 ± 0.0014	0.05287 ± 0.00031	0.0516 ± 0.0013
C#C[C@]1(O)CC[C@H]2[C@@H]3CCc4cc(OC)ccc4[C@H]3CC[C@@]21C [Ethynylestradiol 3-methyl ether]	0.193 ± 0.01	0.279 ± 0.0063	0.262 ± 0.013	0.184 ± 0.015	0.163 ± 0.0052	0.149 ± 0.0072	0.383 ± 0.025	0.413 ± 0.06	0.204 ± 0.031	0.226 ± 0.025	0.564 ± 0.025	0.405 ± 0.011	0.348 ± 0.024
CNCCCC1c2ccccc2C=Cc2ccccc21 [Protriptyline hydrochloride]	0.177 ± 0.013	0.219 ± 0.0041	0.256 ± 0.018	0.157 ± 0.0029	0.12 ± 0.0051	0.137 ± 0.0036	0.153 ± 0.0035	0.263 ± 0.058	0.164 ± 0.039	0.21 ± 0.011	0.558 ± 0.023	0.402 ± 0.013	0.313 ± 0.018
CC=CC1=C(C(=O)O)N2C(=O)[C@@H](NC(=O)[C@H](N)c3ccc(O)cc3)[C@H]2SC1 [Cefprozil]	0.223 ± 0.0095	0.303 ± 0.0056	0.269 ± 0.016	0.184 ± 0.0039	0.194 ± 0.021	0.163 ± 0.0058	0.259 ± 0.048	0.417 ± 0.022	0.204 ± 0.0084	0.255 ± 0.039	0.543 ± 0.068	0.414 ± 0.017	0.374 ± 0.015
CN1CCCN=C1/C=C/c1cccs1 [Pyrantel tartrate]	0.235 ± 0.0042	0.278 ± 0.0075	0.268 ± 0.0081	0.191 ± 0.015	0.187 ± 0.00096	0.148 ± 0.0055	0.347 ± 0.032	0.416 ± 0.039	0.197 ± 0.0092	0.249 ± 0.046	0.458 ± 0.043	0.409 ± 0.0096	0.3434 ± 0.0026
CC(=O)OCC(=O)NCCCOc1cccc(CN2CCCCC2)c1 [Roxatidine Acetate HCl]	0.241 ± 0.013	0.302 ± 0.0074	0.265 ± 0.008	0.212 ± 0.024	0.186 ± 0.0084	0.139 ± 0.0026	0.29 ± 0.046	0.389 ± 0.023	0.185 ± 0.016	0.186 ± 0.0097	0.673 ± 0.062	0.408 ± 0.0076	0.3569 ± 0.0035
CC(=O)Nc1nnc(S(N)(=O)=O)s1 [Acetazolamide]	0.249 ± 0.017	0.293 ± 0.023	0.253 ± 0.0037	0.234 ± 0.0084	0.166 ± 0.0058	0.141 ± 0.006	0.361 ± 0.014	0.394 ± 0.051	0.211 ± 0.015	0.253 ± 0.077	0.436 ± 0.042	0.408 ± 0.011	0.317 ± 0.05
CC1c2cccc(O)c2C(O)=C2C(=O)C3(O)C(O)=C(C(N)=O)C(=O)C(N(C)C)C3C(O)C21 (centres undefined) [Doxycycline hydrochloride]	0.0447 ± 0.00093	0.0433 ± 0.002	0.0456 ± 0.001	0.04713 ± 0.00031	0.0487 ± 0.0075	0.0461 ± 0.0007	0.0572 ± 0.0053	0.0534 ± 0.0016	0.0563 ± 0.00081	0.0531 ± 0.0036	0.0579 ± 0.0011	0.0647 ± 0.0031	0.0602 ± 0.0014
CC(C)(C#N)c1cc(Cn2cncn2)cc(C(C)(C)C#N)c1 [Anastrozole]	0.222 ± 0.0057	0.274 ± 0.0032	0.272 ± 0.0071	0.194 ± 0.009	0.183 ± 0.0054	0.13 ± 0.0054	0.339 ± 0.033	0.384 ± 0.038	0.194 ± 0.011	0.214 ± 0.028	0.483 ± 0.03	0.409 ± 0.0048	0.321 ± 0.016
NC[C@@H]1O[C@H](O[C@H]2[C@@H](O)[C@H](O[C@@H]3[C@@H](O)[C@H](N)C[C@H](N)[C@H]3O[C@H]3O[C@H](CN)[C@@H](O)[C@H](O)[C@H]3N)O[C@@H]2CO)[C@H](N)[C@@H](O)[C@@H]1O [Neomycin sulfate]	0.249 ± 0.0054	0.305 ± 0.009	0.287 ± 0.0035	0.219 ± 0.015	0.19 ± 0.005	0.163 ± 0.0028	0.271 ± 0.043	0.389 ± 0.021	0.187 ± 0.018	0.245 ± 0.041	0.453 ± 0.037	0.4232 ± 0.0036	0.343 ± 0.013
CC(=O)O[C@H]1C(=O)[C@@]2(C)[C@H]([C@H](OC(=O)c3ccccc3)[C@]3(O)C[C@H](OC(=O)[C@H](O)[C@@H](NC(=O)c4ccccc4)c4ccccc4)C(C)=C1C3(C)C)[C@]1(OC(C)=O)CO[C@@H]1C[C@@H]2O [Paclitaxel]	0.23 ± 0.013	0.285 ± 0.019	0.255 ± 0.024	0.222 ± 0.019	0.2 ± 0.015	0.179 ± 0.018	0.34 ± 0.051	0.385 ± 0.079	0.209 ± 0.006	0.279 ± 0.059	0.554 ± 0.03	0.429 ± 0.014	0.336 ± 0.033
O=C(O)c1cc(/N=N/c2ccc(S(=O)(=O)Nc3ccccn3)cc2)ccc1O [Sulfasalazine]	0.274 ± 0.0048	0.308 ± 0.0065	0.254 ± 0.0054	0.193 ± 0.018	0.169 ± 0.011	0.131 ± 0.0032	0.314 ± 0.065	0.363 ± 0.054	0.207 ± 0.018	0.231 ± 0.03	0.473 ± 0.032	0.431 ± 0.0053	0.349 ± 0.017
COc1ccc(C[C@@H]2c3cc(OC)c(OC)cc3CC[N@+]2(C)CCC(=O)OCCCCCOC(=O)CC[N@@+]2(C)CCc3cc(OC)c(OC)cc3[C@H]2Cc2ccc(OC)c(OC)c2)cc1OC [Cisatracurium besylate]	0.188 ± 0.0083	0.307 ± 0.0083	0.242 ± 0.014	0.166 ± 0.0072	0.119 ± 0.0042	0.156 ± 0.0018	0.307 ± 0.04	0.414 ± 0.032	0.168 ± 0.022	0.209 ± 0.021	0.497 ± 0.054	0.411 ± 0.0072	0.304 ± 0.0097
